The list is not random: actives were taken first. Their share in the collection is about 10%.
BAZ2B block – blocks human BAZ2B | Q9UIF8 | AlphaScreen BAZ2B-H3K14Ac peptide displacement | Potency, µM (highest dose often 114 µM), actives largely listed as inhibitors | hit rate 4.4% among 360,000 | AID 504333; note: nearly all actives have a fitted effect of over 60% in size
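Complex of BAZ2B and biotin-H3K14Ac (50 nM apiece) forms over 30 min at RT, then faces library compounds up to 110 uM for another 30 min; AlphaScreen beads added, 20 min dark incubation, luminescence read.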
L3MBTL1 inh – L3MBTL1 (human) inhibition; Potency, µM (series often up to 57.1 µM), most hits filed as inhibitors; Q9Y468; AID 485360; hit rate 0.66% among 230,000; AlphaScreen L3MBTL1–H3K9me1 peptide binding; note: nearly all actives have a fitted effect of over 60% in size
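Displacement of a biotinylated histone H3(1-15) peptide monomethylated at Lys9 (75 nM) from L3MBTL1 (50 nM) was measured by AlphaScreen after a 30 min room-temperature compound incubation; cefsulodin titration served as intraplate control.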
HP1b binding inh – blocks HP1-beta chromodomain binding to methylated histone tails; Potency, µM (series often up to 114 µM), most hits filed as inhibitors; AlphaScreen HP1-beta / biotin-H3K9me3 peptide binding; hit rate 0.56% among 390,000; P83916; note: nearly all actives have a fitted effect of over 70% in size
Target sequence (P83916 whole entry, looked up): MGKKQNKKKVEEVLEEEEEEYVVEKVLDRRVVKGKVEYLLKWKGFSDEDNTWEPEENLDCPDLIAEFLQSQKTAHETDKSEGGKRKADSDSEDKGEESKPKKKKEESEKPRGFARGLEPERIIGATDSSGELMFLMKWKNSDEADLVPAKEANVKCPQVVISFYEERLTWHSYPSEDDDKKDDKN
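Compound inhibition of the preformed complex between 50 nM HP1-beta and 50 nM biotinylated H3K9me3 peptide was read by AlphaScreen. Buffer was PBS pH 7.4 with 0.01% Tween-20. Incubations ran 30 min at room temperature, with 10 ug/mL donor/acceptor beads.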
JMJD2A Tudor – blocks the human JMJD2A Tudor domain | AlphaScreen JMJD2A-Tudor / H3K4me3 peptide binding | AID 504339 | hit rate 4.4% among 390,000 | Potency, µM (highest dose often 114 µM), hits mostly inhibitors; note: nearly all actives have a fitted effect of over 50% in size
G9a block – inhibitors of human histone lysine methyltransferase G9a; Q96KQ7; Potency, µM (doses to about 102 µM), most hits filed as inhibitors; hit rate 8.8% among 350,000; AID 504332; G9a H3K9 monomethylation, AlphaScreen, 2 h; note: nearly all actives have a fitted effect of over 75% in size
Target sequence (Q96KQ7 913-1193 limits assumed): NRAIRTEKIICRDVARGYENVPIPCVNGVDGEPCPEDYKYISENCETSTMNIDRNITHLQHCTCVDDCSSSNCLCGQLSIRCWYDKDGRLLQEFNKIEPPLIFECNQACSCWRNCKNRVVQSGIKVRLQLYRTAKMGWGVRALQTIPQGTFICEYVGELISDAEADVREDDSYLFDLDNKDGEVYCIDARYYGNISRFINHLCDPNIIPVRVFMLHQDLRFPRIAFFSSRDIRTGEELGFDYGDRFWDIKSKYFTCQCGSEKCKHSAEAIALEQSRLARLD
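G9a (20 nM) was preincubated 15 min with compound, then reacted 2 h at room temperature with 500 nM biotin-H3K9 peptide and 20 µM SAM. Monomethyl-H3K9 detected by AlphaScreen using anti-H3K9me1 antibody.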
GLS inh – inhibitors of human glutaminase (GLS). Potency, µM (titrated, usually from 45.5 µM), actives largely listed as inhibitors. GLS enzymatic activity, qHTS titration. O94925. hit rate 0.21% among 410,000. AID 624170
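Two-point fluorescence kinetic (t0, 30 min RT) for hKGA; glutamate detected via glutamate oxidase–HRP–Amplex Red. Substrate: 1 mM L-glutamine solution; buffer 45 mM KH2PO4, pH 8.2.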
Large screens that a line does not name were inactive. Calls come from the whole dose curve; as a rule, active = well fitted curve in the direction sought with a large enough effect; inconclusive = small, poorly fitted or top-dose-only effect, or another doubt; inactive = no such curve, though single readings can be large; an effect the other way counts as inactive or inconclusive.

COc1cccc(N2CCN(C(=O)Cn3nc(C)n4c(cc5c(OC)cccc54)c3=O)CC2)c1	none (no result: L3MBTL1 inh)
COC(=O)C(CC(=O)c1ccc(C)cc1)n1nc(C)cc1C (stereo not given)	G9a block 79µM
CC1CCCN(CCOCCSc2ccccc2)C1 (stereo not given)	HP1b binding inh inconclusive, JMJD2A Tudor 2.5µM, G9a block 10µM
COc1ccc(NC(=O)Cn2c(=O)n(Cc3ccc4c(c3)OCO4)c(=O)c3ccc(C(=O)NC4CCCCC4)cc32)cc1	none (no result: BAZ2B block, L3MBTL1 inh)
CC1CCN(CCCCOc2ccc(C(C)(C)C)cc2)CC1	BAZ2B block inconclusive, HP1b binding inh inconclusive, JMJD2A Tudor 20µM, G9a block 40µM (no result: L3MBTL1 inh)
COc1ccc(S(=O)(=O)NNC(=O)c2cccs2)cc1	G9a block 45µM
CCN(CC)S(=O)(=O)c1cccc(C(=O)N/N=C/c2cc(OC)c(O)c(OC)c2)c1	G9a block 10µM
COc1ccc2[nH]cc(CCNC(=O)Nc3ccccc3)c2c1	JMJD2A Tudor inconclusive (no result: L3MBTL1 inh)
Cc1[nH]c2ccccc2c1C(=O)CSc1ccc(Cl)cc1	HP1b binding inh inconclusive, JMJD2A Tudor 22µM, GLS inh inconclusive
CCOc1ccccc1NC(=O)c1c(NCc2ccc(OC)c(OC)c2OC)sc2c1CCC(C)C2 (stereo not given)	G9a block inconclusive (no result: L3MBTL1 inh)
COc1cccc(Nc2ncccc2C(=O)NCc2ccccc2)c1	G9a block 8.9µM
NC(=O)CCC1NC(=O)C(Cc2ccccc2)NC(=O)C(Cc2ccc(O)cc2)NC(=O)CCSSCC(C(=O)N2CCCC2C(=O)NC(CCCN=C(N)N)C(=O)NCC(N)=O)NC(=O)C(CC(N)=O)NC1=O (stereo not given)	none (no result: BAZ2B block, L3MBTL1 inh, HP1b binding inh, JMJD2A Tudor)
CCOc1ccc(/C=N/n2c(COc3ccccc3)n[nH]c2=S)cc1OC	JMJD2A Tudor 20µM, G9a block 8.9µM (no result: L3MBTL1 inh)
CCSC1=NC(C)(C)C=C(/C=C/c2ccc(Cl)cc2Cl)N1	G9a block 50µM (no result: L3MBTL1 inh)
COc1ccc(OC)c(S(=O)(=O)N2CCCC(N3CCN(c4ccccc4)CC3)C2)c1 (stereo not given)	BAZ2B block inconclusive (no result: L3MBTL1 inh)
COCCn1c(C)cc(/C=C(\C#N)C(=O)OCC(=O)Nc2ccc(S(N)(=O)=O)cc2)c1C	G9a block 40µM
CCN(CC)CCC(=O)c1ccc(F)cc1	G9a block 40µM
CCOc1cc(/C=N/O)cc(Br)c1OCC	none
COc1ccc(Br)cc1C1Nc2cccc3cccc(c23)N1	BAZ2B block 45µM, JMJD2A Tudor inconclusive
Cc1ccc(/C=N/Nc2nc(C)cc(C)n2)cc1	G9a block inconclusive
CCOC(=O)N1CCN(/[N+]([O-])=N/Oc2ccc([N+](=O)[O-])cc2[N+](=O)[O-])CC1	G9a block 18µM (no result: BAZ2B block, L3MBTL1 inh, GLS inh)
O=C1N(Cc2cccc(Cl)c2)C[C@@H]2C[C@@H](c3cccn3-c3cccnc3)N3CCC[C@@]123	BAZ2B block inconclusive, JMJD2A Tudor inconclusive, G9a block 50µM
COc1ccccc1NC(=S)NCCc1c[nH]c2ccccc12	BAZ2B block 44.7µM, HP1b binding inh 8.91µM, JMJD2A Tudor inconclusive, GLS inh inconclusive
Oc1ccccc1N1CCN(c2ccc3ccccc3n2)CC1	GLS inh 10µM (no result: L3MBTL1 inh)
O=c1[nH]cnc2nc[nH]c12	none (no result: BAZ2B block, L3MBTL1 inh, HP1b binding inh, JMJD2A Tudor)
CCOC(=O)C1(Cc2cccc(Cl)c2)CCCN(C(=O)c2cnn(CC)c2)C1 (stereo not given)	G9a block 25µM (no result: L3MBTL1 inh)
Cn1ccc(C(=O)NC(=S)N2CCSCC2)n1	HP1b binding inh inconclusive, JMJD2A Tudor 50µM, G9a block 13µM
Cc1cccc(Nc2c3c(nc4nncn24)CCC3)c1C	none (no result: L3MBTL1 inh)
O=C(O)c1cc(NC2(c3ccccc3)C(=O)c3ccccc3C2=O)ccc1Cl	none (no result: L3MBTL1 inh)
CCC[n+]1c2ccccc2cc2ccccc21	BAZ2B block 45µM, JMJD2A Tudor 20µM, G9a block 3.5µM, GLS inh inconclusive (no result: L3MBTL1 inh)
CCCc1cc(SCC(=O)Nc2c(C)n(C)n(-c3ccccc3)c2=O)n2c(nc3ccccc32)c1C#N	G9a block 7.9µM (no result: L3MBTL1 inh)
CCOC(=O)C1(Cc2ccccc2C)CCCN(Cc2cc(OC)c(O)c(OC)c2)C1 (stereo not given)	G9a block 44.7µM, GLS inh inconclusive
c1ccc(CN(CCN(Cc2ccccn2)Cc2ccccn2)Cc2ccccn2)nc1	none (no result: BAZ2B block, L3MBTL1 inh, HP1b binding inh, JMJD2A Tudor, GLS inh)
Cc1cccc(NC(=O)C2CC(=O)n3cnnc3S2)c1 (stereo not given)	BAZ2B block inconclusive, JMJD2A Tudor 35µM, G9a block inconclusive (no result: L3MBTL1 inh)
COC(=O)CC1c2cc(OC)c(OC)cc2CCN1C(=O)Nc1ccc(C)cc1Cl (stereo not given)	none (no result: L3MBTL1 inh)
O=C(CSc1n[nH]c(-c2ccco2)n1)N1c2ccccc2Sc2ccccc21	BAZ2B block 56µM, G9a block 50µM
Cc1nc2n(c(=O)c1CCN1CCC(c3noc4cc(F)ccc34)CC1)CCC[C@@H]2O	none (no result: BAZ2B block, L3MBTL1 inh, HP1b binding inh, JMJD2A Tudor, G9a block)
COc1cc(C2Nc3cccc4cccc(c34)N2)cc(OC)c1OC(C)=O	BAZ2B block inconclusive, L3MBTL1 inh inconclusive, HP1b binding inh inconclusive, JMJD2A Tudor inconclusive, G9a block 13µM
CC(C)CSC1=NSC2=NC(=O)/C(=C\c3coc4ccccc4c3=O)C(=N)N12	BAZ2B block 79.4µM, G9a block 79.4µM (no result: L3MBTL1 inh)
Cc1cc(NC(=O)c2cncc(Br)c2)n(-c2ccccn2)n1	BAZ2B block 50µM (no result: L3MBTL1 inh)
CC(=O)/C(C#N)=C1\NC(=O)C(Cc2ccccc2C)S1 (stereo not given)	JMJD2A Tudor inconclusive, G9a block 20µM (no result: L3MBTL1 inh)
COc1ccc2c(c1)Cc1sc(NC(=O)c3ccc(Cl)cc3)nc1-2	none (no result: L3MBTL1 inh)
O=C(c1cccn1-c1nnc(N2CCCCC2)s1)N1CCN(c2ccccc2)CC1	BAZ2B block inconclusive (no result: L3MBTL1 inh)
CCn1cc(C(=O)O)c(=O)c2cc(S(=O)(=O)N3CCCCCC3)ccc21	BAZ2B block 71µM (no result: L3MBTL1 inh, G9a block)
CC1CCC(NC(=O)C2(C)Cc3ccccc3C(=O)N2Cc2ccc(Cl)cc2)CC1 (stereo not given)	none (no result: L3MBTL1 inh)
Cc1ccc(CSc2nc3c(c(=O)[nH]2)C(c2cccc(F)c2F)CC(=O)N3)cc1 (stereo not given)	none (no result: L3MBTL1 inh)
COc1ccccc1CNS(=O)(=O)c1ccc(F)c(C(=O)Nc2cc(Cl)ccc2OC)c1	none (no result: L3MBTL1 inh)
Cn1c2ccccc2c2cc(/C=N/NC(=O)c3cc(O)ccc3O)ccc21	BAZ2B block 45µM, HP1b binding inh inconclusive, JMJD2A Tudor 32µM, G9a block 40µM (no result: L3MBTL1 inh)
CCn1cc(C(=O)Nc2ccccc2C(=O)OC)cn1	none (no result: BAZ2B block, L3MBTL1 inh, G9a block)
